The results in this text go back to PubChem BioAssay.

Assay [1] can be described thus: anti-His antibody binders, primary screen, artefact control for SMM control protein annotation, biochemical, small-molecule microarray, 635 nm fluorescence (AID 1128).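 Further: score merges feature fluorescence with signal-to-noise for each printed compound spot.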 As to conditions: anti-His Alexa647 antibody binding, higher = more signal.
For assay [2], the system named is Human papillomavirus type 1a E7 protein (residues 1-88). In words: HPV1a E7 small-molecule binders, primary screen, biochemical, small-molecule microarray, residues 1-88, 635 nm (AID 1129). As to conditions: small-molecule microarray binding, fluorescence 635 nm; higher = more signal.
The target in assay [3] is Focal adhesion kinase 1 (Homo sapiens) (UniProt Q05397). Briefly: small-molecule microarray binders of FAK, primary screen, biochemical, 635/667 nm fluorescence, BSA, DTT (AID 1130).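 Further: composite of spot emission at 667 nm and signal to noise over triplicate slides.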 As to conditions: PTK2 binding, 635 nm fluorescence, higher = more signal.
For assay [4], the system named is Fibrinogen (Alexa647-labelled). In words: fibrinogen binders on compound microarrays, profiling panel, artefact control for SMM control-protein annotation, biochemical, small-molecule microarray, 635/667 nm fluorescence (AID 1131).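 Further: z-score merges 667 nm fluorescence with per-spot signal-to-noise over triplicate slides.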 The conditions noted are these: fibrinogen-A647 binding fluorescence, higher = more signal.
Assay [5] concerns the target Follistatin (Homo sapiens) (UniProt P19883). Briefly: follistatin binders on small-molecule microarrays, primary screen, biochemical, small-molecule microarray, 635/667 nm fluorescence (AID 1132). The conditions noted are these: FST binding, 635 nm fluorescence, higher = more signal.
Assay [6] has as its target Fibroblast growth factor 2 (Homo sapiens) (UniProt P09038). In words: FGF2 binders on small-molecule microarrays, primary screen, biochemical, small-molecule microarray, 635/667 nm fluorescence (AID 1133). The conditions noted are these: small-molecule microarray binding, FGF2, fluorescence 635/667; higher = more signal.
Assay [7] can be described thus: mitochondrial membrane potential change in A549 cells, profiling panel, cell-based, JC-1 fluorescence, basal, 24 h, 100 nL (AID 1138).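 Further: A549 lung adenocarcinoma cells under basal conditions with no added stimulus; test concentration not given here.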 The conditions noted are these: higher = more signal.
Another assay deals with Lefty1. Briefly: Lefty1 binders on small-molecule microarrays, primary screen, biochemical, small-molecule microarray, 635/667 nm fluorescence (AID 1139). As to conditions: small-molecule microarray binding, fluorescence 635/667; higher = more signal.
In assay [8] the test system is wheat germ agglutinin (Triticum aestivum), Alexa647-labelled. In words: wheat germ agglutinin binders on compound microarrays, profiling panel, artefact control for SMM control-protein annotation, biochemical, small-molecule microarray, 635/667 nm fluorescence (AID 1140).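 Further: score merges 667 nm feature emission with signal to noise over triplicate slides.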 As to conditions: WGA-A647 binding, 635 nm fluorescence, higher = more signal.
Assay [9] deals with Luciferin 4-monooxygenase (Photinus pyralis) (UniProt P08659). Briefly: firefly luciferase enzyme inhibitors, primary screen, biochemical, luminescence, purified enzyme, 2006 set (AID 1141).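 Further: cell-free assay with purified firefly luciferase at 100 ng per well in PBS; test concentration not given here.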 As to conditions: SteadyGlo luminescence, 30 min, higher = more signal, called active from +8 up or from −8 down.
The test system of assay [10] is Wnt5a (protein binding on small-molecule microarray). Briefly: Wnt5a binders on small-molecule microarray, primary screen, biophysical, 635/667 nm fluorescence (AID 1142).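 Further: fluorescence read at 667 nm with signal to noise per printed feature.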 As to conditions: 635 nm fluorescence, higher = more signal.
A short description of assay [11]: cell viability in Huh7 cells, primary screen, cytotoxicity control for HCV replication inhibitor project, CellTiter-Glo luminescence, basal, 48 h (AID 1143).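 Further: Huh7 hepatoma cells carrying a hepatitis C replication reporter with no stimulus; test concentration not given here.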 The conditions noted are these: Huh7 HCV replicon, higher = more signal, called active from +8 up or from −8 down. For orientation: In ATP-based viability assays light output follows the ATP content of the culture.

Assay [12] in a line: P. aeruginosa biofilm formation inhibitors, primary screen, PAO1 strain, BacTiter-Glo luminescence, LB-PBS (AID 1144). As to conditions: 12 h, higher = more signal.
Assay [13] can be described thus: CREB reporter modulators without forskolin, primary screen, cell-based, PC12, CRE-LacZ reporter, unstimulated (AID 1145). The conditions noted are these: no forskolin, luminescence, 4.5 h, higher = more signal, called active from +8 up or from −8 down.
Assay [14] can be described thus: CREB reporter modulators under forskolin, primary screen, cell-based, PC12, CRE-LacZ reporter, forskolin-stimulated (AID 1146).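 Further: PC12 cells with 6xCRE LacZ reporter stimulated by forskolin 10 µM; beta-galactosidase reporter signal reflecting CREB driven transcription.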 The conditions noted are these: luminescence, 4.5 h, higher = more signal, called active from +8 up or from −8 down.
For assay [15], the target named is Streptavidin (Streptomyces avidinii) (UniProt P22629). Briefly: streptavidin binders on small-molecule microarray, primary screen, artefact control for SMM compound annotation, biophysical, 635/667 nm fluorescence (AID 1147).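 Further: signal reflects streptavidin binding to arrayed compounds as a control protein.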 As to conditions: streptavidin binding, higher = more signal.
Assay [16] can be described thus: small-molecule binders of probe aInhba, primary screen, biochemical, small-molecule microarray, 635/667 nm fluorescence (AID 1148).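 Further: score merges 667nm spot fluorescence with signal-to-noise for antibody binding to printed compounds.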 As to conditions: higher = more signal.
Assay [17] addresses Torsin-1A (Homo sapiens) (UniProt O14656). Briefly: torsin A binders from cell lysate, primary screen, small-molecule microarray, wild-type, 635/667 nm (AID 1149). The conditions noted are these: COS7 hTOR1A-WT lysate, 635 nm fluorescence, higher = more signal.
For assay [18] the target is unchanged. Briefly: small-molecule binders of mutant TOR1A in lysate, primary screen, cell lysate, small-molecule microarray, COS7 lysate, 635/667 nm fluorescence (AID 1150).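 Further: score pools 667 nm emission and signal to noise measuring lysate protein binding.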 The conditions noted are these: COS7 hTOR1A mutant lysate, 635 nm fluorescence, higher = more signal.
The test system of assay [19] is Sonic hedgehog protein (Shh). In words: small-molecule binders of Shh protein, primary screen, biochemical, small-molecule microarray, 635/667 nm fluorescence (AID 1151).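 Further: Shh protein binding to compounds spotted on small-molecule microarray slides; score combines spot fluorescence intensity with signal-to-noise across triplicate slides.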 The conditions noted are these: small-molecule microarray binding, 635 nm fluorescence; higher = more signal.

Activity calls are given as the source filed them. Unless noted, how the calls were made is not given here.

Focal adhesion kinase 1 (Homo sapiens), sequence (Q05397 whole entry, looked up): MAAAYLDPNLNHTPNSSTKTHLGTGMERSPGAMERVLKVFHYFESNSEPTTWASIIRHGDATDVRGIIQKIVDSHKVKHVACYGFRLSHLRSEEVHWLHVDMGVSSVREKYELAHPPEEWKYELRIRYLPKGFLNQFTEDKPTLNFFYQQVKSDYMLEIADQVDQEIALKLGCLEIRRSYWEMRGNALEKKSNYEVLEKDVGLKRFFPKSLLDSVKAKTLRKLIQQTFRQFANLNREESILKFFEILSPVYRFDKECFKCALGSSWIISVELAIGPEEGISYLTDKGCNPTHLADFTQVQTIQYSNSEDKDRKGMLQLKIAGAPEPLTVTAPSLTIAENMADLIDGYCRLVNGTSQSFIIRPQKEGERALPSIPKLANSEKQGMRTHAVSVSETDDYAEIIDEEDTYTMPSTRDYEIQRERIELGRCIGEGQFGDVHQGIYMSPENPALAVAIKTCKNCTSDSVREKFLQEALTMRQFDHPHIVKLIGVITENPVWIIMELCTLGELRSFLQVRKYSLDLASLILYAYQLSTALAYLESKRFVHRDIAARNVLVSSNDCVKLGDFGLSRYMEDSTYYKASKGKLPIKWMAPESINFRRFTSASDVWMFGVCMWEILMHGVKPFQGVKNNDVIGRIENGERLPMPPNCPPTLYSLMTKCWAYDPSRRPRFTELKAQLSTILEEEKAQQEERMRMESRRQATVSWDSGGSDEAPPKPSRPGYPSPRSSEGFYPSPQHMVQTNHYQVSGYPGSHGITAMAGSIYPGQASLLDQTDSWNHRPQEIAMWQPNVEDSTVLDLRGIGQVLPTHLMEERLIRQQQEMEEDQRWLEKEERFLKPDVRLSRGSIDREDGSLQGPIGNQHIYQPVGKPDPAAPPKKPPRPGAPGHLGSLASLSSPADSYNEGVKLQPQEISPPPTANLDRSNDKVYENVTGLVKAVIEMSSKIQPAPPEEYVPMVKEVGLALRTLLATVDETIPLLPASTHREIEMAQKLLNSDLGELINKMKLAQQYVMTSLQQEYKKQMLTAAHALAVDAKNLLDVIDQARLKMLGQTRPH
Streptavidin (Streptomyces avidinii), sequence (P22629 whole entry, looked up): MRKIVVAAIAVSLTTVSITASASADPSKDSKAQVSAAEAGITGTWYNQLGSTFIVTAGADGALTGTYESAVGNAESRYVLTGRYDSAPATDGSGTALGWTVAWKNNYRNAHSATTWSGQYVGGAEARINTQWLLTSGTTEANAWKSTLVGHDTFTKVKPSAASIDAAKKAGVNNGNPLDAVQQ
Follistatin (Homo sapiens), sequence (P19883 whole entry, looked up): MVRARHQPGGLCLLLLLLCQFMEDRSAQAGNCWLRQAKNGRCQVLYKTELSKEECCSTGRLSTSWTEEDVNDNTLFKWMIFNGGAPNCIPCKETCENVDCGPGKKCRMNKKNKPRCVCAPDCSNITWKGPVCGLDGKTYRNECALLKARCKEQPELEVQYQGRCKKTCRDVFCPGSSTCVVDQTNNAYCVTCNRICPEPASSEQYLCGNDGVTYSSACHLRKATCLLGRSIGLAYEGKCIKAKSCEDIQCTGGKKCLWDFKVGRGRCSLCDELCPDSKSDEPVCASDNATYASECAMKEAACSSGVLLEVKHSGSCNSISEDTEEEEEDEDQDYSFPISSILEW
Torsin-1A (Homo sapiens), sequence (O14656 whole entry, looked up): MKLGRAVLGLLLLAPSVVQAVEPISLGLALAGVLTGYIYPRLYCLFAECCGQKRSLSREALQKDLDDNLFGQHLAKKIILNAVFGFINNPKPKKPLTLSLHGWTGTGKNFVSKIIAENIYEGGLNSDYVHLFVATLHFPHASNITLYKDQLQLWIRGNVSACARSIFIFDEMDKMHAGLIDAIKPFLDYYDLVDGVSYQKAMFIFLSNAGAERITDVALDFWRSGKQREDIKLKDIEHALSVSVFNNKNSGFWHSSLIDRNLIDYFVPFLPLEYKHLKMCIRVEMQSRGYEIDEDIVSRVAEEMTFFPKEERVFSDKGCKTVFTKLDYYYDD
Luciferin 4-monooxygenase (Photinus pyralis), sequence (P08659 whole entry, looked up): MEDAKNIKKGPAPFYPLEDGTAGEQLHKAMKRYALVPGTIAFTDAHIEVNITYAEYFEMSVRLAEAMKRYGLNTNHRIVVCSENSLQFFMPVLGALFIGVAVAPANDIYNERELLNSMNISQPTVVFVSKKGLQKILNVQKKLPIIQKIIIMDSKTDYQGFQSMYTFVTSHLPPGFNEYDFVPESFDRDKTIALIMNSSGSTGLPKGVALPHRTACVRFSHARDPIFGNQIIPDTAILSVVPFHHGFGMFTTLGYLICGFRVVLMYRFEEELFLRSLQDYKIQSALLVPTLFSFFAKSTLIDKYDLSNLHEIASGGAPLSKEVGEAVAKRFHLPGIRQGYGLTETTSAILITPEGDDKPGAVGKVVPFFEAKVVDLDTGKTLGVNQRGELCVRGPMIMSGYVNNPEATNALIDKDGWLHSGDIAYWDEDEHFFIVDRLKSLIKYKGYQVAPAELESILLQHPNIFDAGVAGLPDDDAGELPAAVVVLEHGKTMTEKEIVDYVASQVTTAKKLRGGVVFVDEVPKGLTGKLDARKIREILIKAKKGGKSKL
Fibroblast growth factor 2 (Homo sapiens), sequence (P09038 whole entry, looked up): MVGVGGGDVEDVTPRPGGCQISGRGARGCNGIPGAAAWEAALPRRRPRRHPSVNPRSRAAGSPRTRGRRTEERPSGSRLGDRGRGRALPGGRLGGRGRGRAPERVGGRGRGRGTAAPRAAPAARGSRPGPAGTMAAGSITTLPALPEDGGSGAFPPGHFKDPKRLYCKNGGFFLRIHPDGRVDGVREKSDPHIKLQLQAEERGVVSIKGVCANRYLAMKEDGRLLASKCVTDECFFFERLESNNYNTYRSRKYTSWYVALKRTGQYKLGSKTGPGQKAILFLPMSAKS

Take `CCCCC(=C=CC[C@@H](O)c1ccc(CO)o1)CCO`: the composite z-score in assay [1] is 1.05; in assay [2] it was 0.0355; in [3], -0.347; in assay [4], -0.313; in assay [5], 1.14; in [6], 1.13. Further, the composite z-score in the assay with Lefty1 was 1.08; in [8], 0.55; in assay [10], 0.136; in [15], -0.419; in assay [16], 0.185; with Torsin-1A (Homo sapiens) [17], 0.867. Further, the composite z-score in the assay with Torsin-1A (Homo sapiens) [18] turned out to be 0.359; in [19] it was 1.37. Further, the z-score in assay [7] is 0.622; in [9] it was -2.51 (inactive); in [11], -0.0181 (inactive); in [12] it was -0.748 (inactive); in assay [13], 2.69 (inactive); in assay [14] it was -1.19 (inactive).
On to `CN(C)C(=O)[C@]1(Cc2ccccc2)N=C(c2ccc(OCCCO)cc2)O[C@@H]1c1ccccc1N=[N+]=[N-]`, for which the composite z-score in [1] is 2.47; in assay [2], 1.2; in assay [3], 0.203; in assay [4], 0.96; in [5] it was 1.33; in [6] it was 1.63. In addition, the composite z-score turned out to be 0.244 in the assay on Lefty1; 0.702 in assay [8]; 0.435 in assay [10]; 1.06 in assay [15]; 0.143 in [16]; 0.37 in the assay with Torsin-1A (Homo sapiens) [17]. The results for the composite z-score (with Torsin-1A (Homo sapiens) [18]; in [19]) were 0.523 and 0.0841, respectively. Besides, the z-score in assay [7] is 0.702; in assay [9] it was -5.05 (inactive); in assay [11] it was -4.22 (inactive); in assay [12], 0.54 (inactive); in assay [13], -0.459 (inactive); in assay [14] it was -1.58 (inactive).
As for `C=CCNC(=O)[C@@H]1[C@H]2C(=O)O[C@H](c3ccccc3)[C@H](c3ccccc3)N2[C@H](c2ccc(OCCO)cc2)[C@@]12C(=O)N(C(=O)OCCOC)c1ccc(C#CCNC(N)=O)cc12`, the composite z-score in [1] stood at 1.26; in [2], 1.17; in assay [3] it was 0.613; in [4], 0.82; in [5], 1.38; in [6], 1.34. In addition, the composite z-score in the assay with Lefty1 was determined as 0.947; in assay [8], 0.94; in assay [10], 0.372; in assay [15], 0.348; in [16] it was 0.115; with Torsin-1A (Homo sapiens) [17], 0.609. The composite z-score with Torsin-1A (Homo sapiens) [18] was determined as 0.733; in [19] it was 1.56. In addition, the z-score in assay [7] is -0.746; in assay [9], -0.94 (inactive); in assay [11], -1.1 (inactive); in assay [12], 0.388 (inactive); in assay [13] it was 0.505 (inactive); in assay [14], -0.419 (inactive).
Turning to `COCCOC(=O)N1C(=O)[C@@]2(c3cc(C#CC4(O)CCCCCC4)ccc31)[C@H](C(=O)Nc1nc3ccccc3s1)[C@H]1C(=O)O[C@H](c3ccccc3)[C@H](c3ccccc3)N1[C@@H]2c1ccc(OCCO)cc1`, the composite z-score in assay [1] is 0.553; in assay [2] it was 1.16; in assay [3], -0.0405; in assay [4] it was 0.801; in assay [5] it was 1.12; in assay [6], 1.58. Further, the composite z-score amounted to 1.22 in the assay with Lefty1; 0.924 in [8]; 0.564 in assay [10]; 0.587 in [15]; 0.366 in assay [16]; 0.669 with Torsin-1A (Homo sapiens) [17]. For the same molecule, the composite z-score is 0.849 in the assay with Torsin-1A (Homo sapiens) [18] and 1.42 in [19]. Moreover, the z-score in [7] was -2.51; in assay [9] it was -3.29 (inactive); in assay [11], -3.02 (inactive); in assay [12], -1.1 (inactive); in [13], -0.748 (inactive); in assay [14] it was 1.65 (inactive).
`COc1cc2c(cc1O)C=[N+](Cc1cc3c(cc1Br)OCO3)CC2`: the composite z-score in [1] is -0.954; in assay [2] it was -1.07; in assay [3], -0.626; in [4] it was -2.07; in assay [5] it was -0.174; in assay [6] it was -0.659. Further, the composite z-score is -0.553 in the assay on Lefty1; 0.248 in assay [8]; -0.234 in [10]; -1.88 in [15]; -0.154 in assay [16]; -0.39 with Torsin-1A (Homo sapiens) [17]. Also, the composite z-score with Torsin-1A (Homo sapiens) [18] is -0.945; in [19] it was -0.216. The z-score is -0.784 in assay [7]; 0.807 (inactive) in assay [9]; -2.14 (inactive) in [11]; -0.304 (inactive) in assay [12]; -0.671 (inactive) in assay [13]; 0.945 (inactive) in [14].
